These results are taken from PubChem BioAssay (NCATS).

SMILES strings stand for the structures. Records with an inconclusive call do not appear. Activity calls are given as the source filed them. Unless noted, calls follow the shape of the dose curve; as a rule, active = well fitted curve in either direction with a large enough effect (not every such curve was filed as active); inconclusive = small, poorly fitted or top-dose-only effect, or another doubt; inactive = flat fitted curve, though single readings scatter. A value given as a limit tells only on which side of the number the result lay.

The target in assay [1] is Lysosomal acid glucosylceramidase (Homo sapiens) (UniProt P04062). The experiment in a line: Glucocerebrosidase-p2 (AID 348; in the data active = potency below about 10 µM; also: potency is read from the fitted curve at half-maximal effect). Conditions: purified GBA, blue fluorogenic substrate, 40 min. Summed up: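 Normal human glucocerebrosidase (0.2 nM) with blue fluorogenic substrate (80 uM final) in citrate/phosphate pH 5.9 with 10mM sodium taurocholate, 0.01% tween-20; 40 min RT, NaOH/glycine stop; fluorescence Ex 365/Em 440; AC50 from a titration from 0.6 nM upwards.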
Lysosomal acid glucosylceramidase (Homo sapiens), sequence (P04062 whole entry, looked up): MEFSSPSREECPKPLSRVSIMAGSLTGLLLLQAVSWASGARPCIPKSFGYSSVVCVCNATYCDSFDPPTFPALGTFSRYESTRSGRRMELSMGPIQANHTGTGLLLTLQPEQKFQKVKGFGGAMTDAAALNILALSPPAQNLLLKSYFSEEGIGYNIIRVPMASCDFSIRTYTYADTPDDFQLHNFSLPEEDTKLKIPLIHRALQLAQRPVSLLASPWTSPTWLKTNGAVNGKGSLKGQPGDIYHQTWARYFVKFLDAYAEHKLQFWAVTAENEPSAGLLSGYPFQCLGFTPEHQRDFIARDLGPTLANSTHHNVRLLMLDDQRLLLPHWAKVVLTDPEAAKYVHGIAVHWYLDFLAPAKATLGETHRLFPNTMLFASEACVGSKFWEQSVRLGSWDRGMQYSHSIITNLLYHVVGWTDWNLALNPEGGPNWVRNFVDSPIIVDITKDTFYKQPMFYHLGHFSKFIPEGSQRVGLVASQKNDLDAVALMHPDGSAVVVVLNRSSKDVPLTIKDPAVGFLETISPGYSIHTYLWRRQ

A short description of assay [2]: AP1 Signaling Pathway (AID 357). Also: % is scaled to controls: 0 for no effect and ±100 for the full control effect. Conditions: ME-180 AP-1-bla reporter, EGF-induced, beta-lactamase ratio, 5 h; at 7.69 µM (top of the series) unless noted. The method, boiled down:
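AP-1-bla ME-180 cells with beta-lactamase reporter under AP-1 response element, stimulated with EC50 EGF; compounds titrated, 5 hours at 37 degrees Celsius. CCF4 read at 460/530 nm ratio; positive and negative modulators judged by AC50.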

In assay [3] the target is Cytochrome P450 1A2 (Homo sapiens) (UniProt P05177). The experiment in a line: p450-cyp1a2 (AID 410; calls by dose curve;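 also: -100% = full effect of reference inhibitor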). Conditions: recombinant CYP1A2, luciferin-ME demethylation, luminescence; series mostly up to 57 µM. Summed up:
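Luminescent demethylation readout: Luciferin-ME (100uM, equal to Km) turned over by 20nM CYP1A2 for 60 min at room temperature after NADPH regeneration addition, following 10 min compound preincubation. Normalization used 57 uM furafylline as full inhibition.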

Assay [4] in a line: Stat Signaling Pathway (AID 446).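 Also: ME-180 cervical cancer cells given 40 pM IL-6 alongside compound; SIE-controlled beta-lactamase reporter measured as 460/530 nm FRET emission ratio; % is scaled to controls: 0 for no effect and ±100 for the full control effect.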 As to conditions: ME-180 (cervical carcinoma) SIE beta-lactamase reporter, IL-6 stimulated, 5 h; at 7.69 µM (top of the series) unless noted. Summed up: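 Compound effects on IL-6-induced STAT reporter activity were measured in ME-180 cells. After overnight culture, cells were co-treated with 40 pM IL-6 for 5 hrs before beta-lactamase substrate loading at room temperature.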

Assay [5] has as its target Glucocorticoid receptor (Homo sapiens) (UniProt P04150). The experiment in a line: GR-EFC Redistribution (AID 451; calls by dose curve; also: potency is read from the fitted curve at half-maximal effect). As to conditions: CHO-K1 GR-EFC translocation, beta-gal luminescence, 2 h. Summed up: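 CHO-K1 cells expressing nuclear EA and GR-ED fragments of b-gal; compounds titrated up to 46 uM final, 2 h at 37 C. GR nuclear translocation read as complemented b-gal luminescence after 1 h RT detection.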

Assay [6] concerns the target Mitogen-activated protein kinase 10 (Mus musculus) (UniProt Q61831). Kind of assay: JNK3 AlphaScreen Assay (AID 530).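 Also: kinase came from lysate of stimulated human HepG2 cells; signal reports phosphorylation of biotinylated GST-cJun 1-79 at Ser73 with 10 µM ATP; % is scaled to controls: 0 for no effect and ±100 for the full control effect.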 Conditions: JNK3 lysate, c-Jun phosphorylation; series mostly up to 57.1 µM. The method, boiled down: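 Activity was read by AlphaScreen after JNK3-containing HepG2 lysate (cytokine pre-activated) phosphorylated biotinylated GST-cJun with 10 uM ATP at room temperature. Phospho-Ser73 cJun antibody with Protein-A acceptor beads provided detection.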
A general note: Bead proximity is the source of the signal in Alpha formats.

For assay [7], the target named is 3',5'-cyclic-AMP phosphodiesterase 4B (Homo sapiens) (UniProt Q07343). Kind of assay: qHTS Assay for Inhibitors of PDE-IV (AID 607; active = well fitted activation curve with a large enough effect in the main read-out, with a control signal flat, not every such curve was filed as active; also: % of control where 0% means no effect). Conditions: HEK293 ACTOne CNG channel cells, membrane potential fluorescence; series mostly up to 22.9 µM. Summed up:
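ACTOne HEK293 cells carry a modified cAMP-gated CNG channel and express endogenous PDE4; plated 1000 cells/well, compounds up to 22.9 uM final. Membrane-potential dye fluorescence (ex 535/em 590) was read; parental cells received 10 uM forskolin + 100 uM RO 20-1724.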
On the technique in general: In qHTS, concentration-response curves come from the screen itself.

In assay [8] the target is Cytochrome P450 3A4 (Homo sapiens) (UniProt P08684). Kind of assay: qHTS Assay for Inhibitors and Substrates of Cytochrome P450 3A4 (AID 884; active = well fitted curve in the direction sought with a large enough effect; an effect the other way counts as inactive or inconclusive; also: nearly all actives have a fitted effect of over 50% in size; also: potency is read from the fitted curve at half-maximal effect). As to conditions: recombinant CYP3A4, Luciferin-PPXE luminescence; series mostly up to 57.1 µM. The method, boiled down: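 Luminescent readout of luciferin produced by CYP3A4 (20 nM) dealkylation of Luciferin-PPXE, 25 uM (its KM). NADPH-driven reaction ran 60 min at RT after 10 min compound preincubation; data scaled to 57 uM ketoconazole as 100% inhibition.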
Cytochrome P450 3A4 (Homo sapiens), sequence (P08684 whole entry, looked up): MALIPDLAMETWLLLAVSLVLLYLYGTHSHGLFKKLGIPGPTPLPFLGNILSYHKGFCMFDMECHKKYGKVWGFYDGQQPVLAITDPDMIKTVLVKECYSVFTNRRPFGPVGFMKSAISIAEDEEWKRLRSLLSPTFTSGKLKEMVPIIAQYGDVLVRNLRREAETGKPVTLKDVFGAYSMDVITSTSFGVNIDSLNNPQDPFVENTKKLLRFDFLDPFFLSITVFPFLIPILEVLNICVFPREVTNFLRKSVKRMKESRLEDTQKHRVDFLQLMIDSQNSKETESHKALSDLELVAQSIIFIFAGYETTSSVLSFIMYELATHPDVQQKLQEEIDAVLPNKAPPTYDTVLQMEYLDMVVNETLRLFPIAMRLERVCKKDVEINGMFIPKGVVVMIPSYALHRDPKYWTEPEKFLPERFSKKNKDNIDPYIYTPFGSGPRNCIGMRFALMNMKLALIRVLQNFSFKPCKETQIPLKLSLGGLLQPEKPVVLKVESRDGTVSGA

For assay [9] the target is unchanged. The experiment in a line: qHTS Assay for Activators of Cytochrome P450 3A4 (AID 885; active = well fitted curve in the direction sought with a large enough effect; an effect the other way counts as inactive or inconclusive; also: nearly all actives have a fitted effect of over 65% in size; also: potency is read from the fitted curve at half-maximal effect). As to conditions: recombinant CYP3A4, Luciferin-PPXE luminescence, 60 min; series mostly up to 57.1 µM. Summed up: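 CYP3A4 activity: Luciferin-PPXE O-dealkylation, 25uM substrate, 200mM KPO4, RT throughout. Read-out is luciferase luminescence; higher values reflect activation.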

The target in assay [10] is Cytochrome P450 2D6 (Homo sapiens) (UniProt P10635). Kind of assay: qHTS Assay for Inhibitors and Substrates of Cytochrome P450 2D6 (AID 891; active = well fitted curve in the direction sought with a large enough effect; an effect the other way counts as inactive or inconclusive; also: potency is read from the fitted curve at half-maximal effect; nearly all actives have a fitted effect of over 60% in size). Conditions: recombinant CYP2D6, luciferin-ME EGE luminescence; series mostly up to 57.1 µM. Summed up:
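Luminescent read-out of luciferin formed by 5 nM human CYP2D6 demethylating 30 uM Luciferin-ME EGE (Km level) over 60 min at room temperature after NADPH regeneration addition. Data normalized to full inhibition by 1.43 uM quinidine.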

Assay [11] in a line: qHTS Assay for Lipid Storage Modulators (AID 1519; calls by dose curve). Conditions: Drosophila S3 cells, BODIPY lipid droplet/cell ratio, laser cytometry, cells loaded with oleic acid; for activity change, negative = inhibition: at 57.5 µM (top of the series). Summed up:
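Cells seeded at 5,000 per well were treated with compounds over a concentration series and loaded with oleic acid (400 uM, as added). Lipid droplet fluorescence (488 nm excitation, 500-530 nm channel) was read by laser-scanning cytometry and normalized to 20 uM Triacsin C.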

Assay [12] is described as follows: Primary qHTS for small molecule stabilizers of the endoplasmic reticulum resident proteome: Secreted ER Calcium Modulated Protein (SERCaMP) assay (AID 1508630; active = well fitted curve in the direction sought with a large enough effect; an effect the other way counts as inactive or inconclusive; also: % is scaled to controls: 0 for no effect and ±100 for the full control effect). As to conditions: SH-SY5Y GLuc-SERCaMP (Gaussia luciferase released on ER calcium loss) secretion, thapsigargin, luminescence; series mostly up to 38.4 µM. Summed up: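 The SH-SY5Y reporter protocol was run at 3 concentrations up to 38.3 uM (primary) or 11 concentrations (follow-up): 16 h compound, 100 nM thapsigargin for 4 h, then extracellular luciferase luminescence.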

Where [13] appears, read: measured here: cell count channel max response.
The mark [14] stands for this setting: measured here: lipid channel max response.

Glucocorticoid receptor (Homo sapiens), sequence (P04150 whole entry, looked up, the tested form may be a part): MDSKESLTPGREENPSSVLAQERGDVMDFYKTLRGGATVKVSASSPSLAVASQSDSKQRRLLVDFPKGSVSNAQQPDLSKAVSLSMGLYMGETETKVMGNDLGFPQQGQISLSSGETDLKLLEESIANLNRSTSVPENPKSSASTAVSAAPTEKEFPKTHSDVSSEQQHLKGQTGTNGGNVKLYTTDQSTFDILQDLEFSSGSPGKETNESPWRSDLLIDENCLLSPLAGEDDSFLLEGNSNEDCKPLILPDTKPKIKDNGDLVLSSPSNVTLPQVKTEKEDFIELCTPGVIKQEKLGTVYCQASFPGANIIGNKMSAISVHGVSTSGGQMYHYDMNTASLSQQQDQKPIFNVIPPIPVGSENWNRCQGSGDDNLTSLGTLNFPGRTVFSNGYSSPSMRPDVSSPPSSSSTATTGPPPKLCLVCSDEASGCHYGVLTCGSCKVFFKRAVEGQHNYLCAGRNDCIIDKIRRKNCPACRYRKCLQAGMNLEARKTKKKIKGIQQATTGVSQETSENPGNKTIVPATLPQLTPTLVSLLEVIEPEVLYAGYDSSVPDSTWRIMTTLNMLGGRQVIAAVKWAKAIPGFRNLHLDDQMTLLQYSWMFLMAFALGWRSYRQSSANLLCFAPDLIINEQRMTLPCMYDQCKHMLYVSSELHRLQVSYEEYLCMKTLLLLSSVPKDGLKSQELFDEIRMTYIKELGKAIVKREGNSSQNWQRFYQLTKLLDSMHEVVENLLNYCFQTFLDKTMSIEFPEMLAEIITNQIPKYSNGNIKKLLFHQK
3',5'-cyclic-AMP phosphodiesterase 4B (Homo sapiens), sequence (Q07343 whole entry, looked up): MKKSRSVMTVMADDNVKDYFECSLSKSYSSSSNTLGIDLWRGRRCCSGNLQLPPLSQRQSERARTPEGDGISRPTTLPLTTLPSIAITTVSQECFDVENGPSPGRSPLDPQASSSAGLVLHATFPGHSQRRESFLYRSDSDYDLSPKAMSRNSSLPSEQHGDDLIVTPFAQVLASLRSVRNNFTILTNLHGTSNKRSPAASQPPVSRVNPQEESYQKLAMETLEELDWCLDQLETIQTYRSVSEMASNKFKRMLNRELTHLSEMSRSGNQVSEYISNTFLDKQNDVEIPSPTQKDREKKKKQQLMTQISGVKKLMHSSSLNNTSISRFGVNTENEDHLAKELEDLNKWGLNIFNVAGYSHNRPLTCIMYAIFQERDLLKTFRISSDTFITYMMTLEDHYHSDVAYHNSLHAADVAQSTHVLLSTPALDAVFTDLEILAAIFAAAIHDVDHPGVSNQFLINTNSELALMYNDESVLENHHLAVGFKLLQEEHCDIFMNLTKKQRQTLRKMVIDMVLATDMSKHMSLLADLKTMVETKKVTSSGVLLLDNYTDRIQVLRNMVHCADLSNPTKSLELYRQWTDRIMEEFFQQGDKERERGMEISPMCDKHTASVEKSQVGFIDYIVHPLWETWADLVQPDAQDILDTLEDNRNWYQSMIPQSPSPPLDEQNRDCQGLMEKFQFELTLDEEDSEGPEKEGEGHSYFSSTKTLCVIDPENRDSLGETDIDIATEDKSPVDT
Cytochrome P450 1A2 (Homo sapiens), sequence (P05177 whole entry, looked up): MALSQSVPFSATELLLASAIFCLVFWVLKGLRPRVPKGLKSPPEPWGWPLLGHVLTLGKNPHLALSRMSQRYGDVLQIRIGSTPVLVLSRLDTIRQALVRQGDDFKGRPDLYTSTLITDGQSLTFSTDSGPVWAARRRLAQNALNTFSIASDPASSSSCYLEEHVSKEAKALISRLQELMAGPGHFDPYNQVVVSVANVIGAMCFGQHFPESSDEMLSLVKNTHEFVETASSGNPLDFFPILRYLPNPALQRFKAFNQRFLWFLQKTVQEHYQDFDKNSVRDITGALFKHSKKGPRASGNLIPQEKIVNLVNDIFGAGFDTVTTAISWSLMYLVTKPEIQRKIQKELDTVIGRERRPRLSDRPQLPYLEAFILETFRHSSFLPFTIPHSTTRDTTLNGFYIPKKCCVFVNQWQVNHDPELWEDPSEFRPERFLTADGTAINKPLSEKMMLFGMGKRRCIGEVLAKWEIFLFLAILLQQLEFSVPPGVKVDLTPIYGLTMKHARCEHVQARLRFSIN
Cytochrome P450 2D6 (Homo sapiens), sequence (P10635 whole entry, looked up): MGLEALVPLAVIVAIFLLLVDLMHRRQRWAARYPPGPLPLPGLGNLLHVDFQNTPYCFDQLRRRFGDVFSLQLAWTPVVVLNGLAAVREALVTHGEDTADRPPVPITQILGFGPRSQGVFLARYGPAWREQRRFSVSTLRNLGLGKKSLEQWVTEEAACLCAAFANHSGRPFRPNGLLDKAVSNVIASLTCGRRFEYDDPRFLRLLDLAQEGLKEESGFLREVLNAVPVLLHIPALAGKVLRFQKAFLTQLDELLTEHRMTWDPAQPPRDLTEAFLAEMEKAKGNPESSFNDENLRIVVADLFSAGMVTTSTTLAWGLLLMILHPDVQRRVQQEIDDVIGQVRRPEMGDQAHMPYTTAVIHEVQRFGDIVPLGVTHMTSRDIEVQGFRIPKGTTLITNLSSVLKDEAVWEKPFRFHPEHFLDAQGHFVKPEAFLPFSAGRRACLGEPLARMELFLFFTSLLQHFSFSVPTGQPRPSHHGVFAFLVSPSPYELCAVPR

On to `O=C(c1ccco1)N1CCC2(CC1)CCN(C(c1ccccc1)c1ccccc1)CC2`, for which the Potency was > 11.4 µM (inactive) in assay [1], > 46 µM (inactive) in assay [5], 12.6 µM (active) in [9] and 5.01 µM (active) in assay [10]. The values for the activity change, negative = inhibition in assay [2] and in assay [11] were 0.867% (inactive) and 3.39% (inactive), respectively. Further, the Potency entry in assay [3], in assay [6], in assay [7] and in [8] was “inactive” throughout. Further, the activity, negative = inhibition in [4] is -7.63% (inactive). Also, the max response in [11] (setting [13]) came out at 7.88%; in assay [11] (setting [14]), 15%. Besides, the outcome in [12] was inactive.
Turning to `CN1CCCC2(CCN(C(=O)c3cc(C(F)(F)F)cc(C(F)(F)F)c3)CC2)C1`, the Potency in [1] was > 11.4 µM (inactive); in assay [5], > 46 µM (inactive). In addition, the values for the activity change, negative = inhibition in assay [2] and in assay [11] were 5.94% (inactive) and 3.25% (inactive), respectively. The Potency result in [3], in assay [6], in assay [7] and in assay [9] was “inactive” each time. Also, the activity, negative = inhibition in [4] is 4.14% (inactive). The max response in assay [11] (setting [13]) is 17.7%; in assay [11] (setting [14]), 23.1%. Moreover, in assay [12], the result was inactive.
For the compound `O=C(Oc1ccccc1)N1CCC2(CC1)CN(c1ccccn1)C2`, the figures for the Potency in assay [1], in assay [5] and in assay [9] were > 11.4 µM (inactive), > 46 µM (inactive) and 15.8 µM (active), respectively. Also, the activity change, negative = inhibition was 5.21% (inactive) in [2] and 7.94% (inactive) in assay [11]. Besides, the Potency entry in assay [3], in [6], in assay [7] and in [8] was “inactive” each time. For the same compound, the activity, negative = inhibition in assay [4] is -0.424% (inactive). Besides, the values for the max response in assay [11] (setting [13]) and in [11] (setting [14]) were 3.44% and 13.9%, respectively. For the same compound, the outcome in [12] was inactive.
As for `O=C(c1ccco1)N1CCC2(CCN(Cc3ccccc3)CC2)CC1`, the Potency in assay [1] is > 11.4 µM (inactive); in [5] it was > 46 µM (inactive); in [9], 20 µM (active); in [10] it was 3.98 µM (active). In addition, the activity change, negative = inhibition is -4.92% (inactive) in assay [2] and -0.6% (inactive) in assay [11]. Also, the Potency entry in [3], in assay [6], in [7] and in [8] was “inactive” in each case. Moreover, the activity, negative = inhibition in assay [4] was -6.84% (inactive). Besides, the max response in assay [11] (setting [13]) was -0.833%; in assay [11] (setting [14]), 1.54%. Moreover, in assay [12], the outcome was inactive.
`O=C(c1cccc(F)c1)N1CCC[C@@]2(CCN(c3ccccc3)C2)C1`: the Potency in [1] was > 11.4 µM (inactive); in assay [5], > 46 µM (inactive); in assay [8] it was 6.31 µM (active). In addition, the activity change, negative = inhibition is -6.87% (inactive) in assay [2] and 4.17% (inactive) in assay [11]. The Potency entry in assay [3], in [6], in [7] and in assay [9] was “inactive” in each case. Further, the activity, negative = inhibition in assay [4] was -5.23% (inactive). Besides, the max response in [11] (setting [13]) turned out to be 8.88%; in [11] (setting [14]) it was 15.7%. The result in assay [12] was inactive.
`COC(=O)N1CCC2(CCCN(Cc3nccs3)C2)CC1`: the Potency is > 11.4 µM (inactive) in assay [1] and > 46 µM (inactive) in [5]. The activity change, negative = inhibition is -9.45% (inactive) in assay [2] and 5.26% (inactive) in assay [11]. Moreover, the Potency entry in [3], in assay [6], in assay [7] and in [9] was “inactive” in each case. Moreover, the activity, negative = inhibition in assay [4] was -5.19% (inactive). Also, the max response is 2.22% in [11] (setting [13]) and 10.9% in [11] (setting [14]). The result in assay [12] was inactive.
With `O=C(c1csnn1)N1CCC2(CC1)CCN(c1ccncc1)CC2`, the Potency is > 11.4 µM (inactive) in [1] and > 46 µM (inactive) in assay [5]. Besides, the activity change, negative = inhibition in assay [2] is 0.494% (inactive); in [11], 1.35% (inactive). Moreover, the Potency entry in assay [3], in assay [6], in [7] and in assay [9] was “inactive” in each case. Further, in assay [4], the activity, negative = inhibition is 0.543% (inactive). In addition, the max response in assay [11] (setting [13]) came to 6.68%; in [11] (setting [14]), 10%. Further, the outcome in assay [12] was inactive.
